Test results reported in PubChem BioAssay.
The source made the active and inactive calls.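 Rule for the calls: active = compounds giving at least 50% inhibition in the cell-based MKP-3 phosphatase rescue imaging test; inactive = the rest.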

test system: not listed separately; assay: DUSP6 inhibitors restoring Erk phosphorylation by chemical complementation, primary imaging in DUSP6-transfected HeLa (AID 609); details: HeLa MKP-3 transfected, phospho-Erk imaging KS statistic; measured here: nuclear pErk red intensity z-score; at 10 µM; stronger effect = higher value; cells stimulated with TPA for 15 min;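 for inhibition: phospho-Erk level distribution per well compared with pooled transfected vehicle control wells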

Row | Structure (SMILES) | z-score
1 | Cc1ccc(CNc2oc(COc3ccccc3Cl)nc2C#N)cc1 | -0.994
2 | COc1ccc(/C(O)=C2\C(=O)C(=O)N(CCN(C)C)C2c2cccc(OC)c2OC)cc1Cl (stereo unspecified) | -0.226
3 | CCC(=O)Nc1nc2ccccc2n1CCN(C)C | -0.675
4 | CCCC(C)n1[nH]c(=O)cc1N (stereo unspecified) | -0.211
5 | CCN(CC)CCOC(=O)c1c(C)n(C)c2ccc(OC)cc12 | -1.03
6 | CN(C)CCCn1c(NC(=O)C2CCCCC2)nc2ccccc21 | -1.54
7 | COc1ccccc1NC(=O)CSc1nnc(-c2ccc(NC(C)=O)cc2)n1C | 0.506
8 | O=C(Nc1ccc(N2CCN(C(=O)c3ccccc3)CC2)c(Cl)c1)c1ccc(Br)o1 | -0.883
9 | Cc1nc2c(o1)CCc1ccccc1C2N1CCN(C)CC1 (stereo unspecified) | 1.56
10 | CN(CCNC(=O)c1ccc(/C=N/O)nc1)Cc1ccccc1 | -0.0227
11 | O=C1C=C(N2CCN(C3=CC(=O)CCC3)CC2)CCC1 | 0.89
12 | Nc1nc2n(n1)C(c1cccs1)CC(c1ccc(F)cc1)N2 (stereo unspecified) | -0.128
13 | CC(=O)/C=C(\C)NCCNc1c(F)c(F)c(CO)c(F)c1F | 0.111
14 | CC1(C)Cc2nc3sc4c(N(CCO)CCO)ncnc4c3cc2CO1 | 1.17
15 | COC(=O)c1ccc(CN(C(C)=O)c2ccccc2)o1 | -0.676
16 | O=C(c1ccc(=O)oc1)N1CCN(C(c2ccccc2)c2ccccc2)CC1 | 1.67
17 | Cc1ccc(-n2c(SCC(=O)NCc3ccco3)nc3nc4c(cc3c2=O)COC(C)(C)C4)cc1 | 0.29
18 | Cc1cc(=O)[nH]c(COc2ccccc2)n1 | 0.438
19 | N#Cc1nc(COc2ccccc2F)oc1NCCCn1ccnc1 | 1.43
20 | COC(=O)c1ccc(C2/C(=C(\O)c3ccc4c(c3)OCCO4)C(=O)C(=O)N2CCCN(C)C)cc1 (stereo unspecified) | 0.407
21 | COc1ccc(C(=O)c2oc3nc(C)cc(C)c3c2N)cc1 | -0.769

target: Dual specificity protein phosphatase 6 (Homo sapiens) (UniProt Q16828); assay: as above; details: HeLa MKP-3 transfected, phospho-Erk imaging KS statistic; at 10 µM; stronger effect = higher value; cells stimulated with TPA for 15 min
Sequence (Q16828 whole entry, looked up): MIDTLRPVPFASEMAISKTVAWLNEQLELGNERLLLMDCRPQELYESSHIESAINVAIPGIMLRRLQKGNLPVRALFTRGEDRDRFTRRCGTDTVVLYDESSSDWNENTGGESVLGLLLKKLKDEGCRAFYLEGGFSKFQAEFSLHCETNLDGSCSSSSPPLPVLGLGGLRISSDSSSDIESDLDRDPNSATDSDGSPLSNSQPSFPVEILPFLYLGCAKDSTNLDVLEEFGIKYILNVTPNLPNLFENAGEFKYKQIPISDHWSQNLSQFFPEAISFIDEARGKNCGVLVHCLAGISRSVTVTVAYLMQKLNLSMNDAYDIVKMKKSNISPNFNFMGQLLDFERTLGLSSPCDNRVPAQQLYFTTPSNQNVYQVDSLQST

Row | Structure (SMILES) | inhibition
22 | CCN1CCc2c(C#N)c(N3CCCCC3)nc(N3CCOCC3)c2C1 | -2.09% (inactive)
23 | CC(NC(=O)Nc1nnc(C(F)(F)F)s1)(C(F)(F)F)C(F)(F)F | 1.63% (inactive)
24 | O=c1[nH]c2sc3c(c2c(=O)n1Cc1ccccc1)CCC3 | 9.07% (inactive)
25 | CC1(C)Cc2c(C#N)c(OCC(=O)c3ccccc3)nc(-c3ccoc3)c2CO1 | -0.233% (inactive)
26 | O=c1[nH]c2cnccc2n1-c1ccccc1 | 9.91% (inactive)
27 | O=C(c1cc(N2CCCCC2)nc2ccccc12)N1CCOCC1 | -15% (inactive)
28 | CC(C)(C)NC(=O)/C=N/O | 1.63% (inactive)
29 | COc1cc(N2CCCC2)c(OC)cc1/C=c1/sc2nc3ccccc3n2c1=O | 39.3% (inactive)
30 | COc1cccc(C(=O)OC2CCCN(C)C2)c1 (stereo unspecified) | 9.42% (inactive)
31 | N#Cc1nc(-c2cccs2)oc1NCc1ccccc1Cl | 1.63% (inactive)
32 | Cc1cc(=O)oc(C)c1C(=O)n1nc(C)c2c1C[C@@H]1[C@H]2C1(C)C | 15.9% (inactive)
33 | Brc1ccc2c(c1)CNc1c(ncnc1N1CCOCC1)O2 | 3.42% (inactive)
34 | CCOC(=O)NC1(C(F)(F)F)C(=O)NC(C)=C1C#N (stereo unspecified) | 3.42% (inactive)
35 | COCc1n[nH]c(=S)n1-c1cccc2ccccc12 | 5.95% (inactive)
36 | OC1(C2(O)CC(c3ccccc3)ON2)CCCCC1 (stereo unspecified) | -5.81% (inactive)
37 | CC(C)Cc1nc(N2CCN(C(=O)Cc3ccccc3)CC2)c(C#N)c2c1COC(C)(C)C2 | 9.07% (inactive)
38 | CCCCCNc1nc(N2CCCC2)c2c(c1C#N)CCN(C)C2 | -9.53% (inactive)
39 | O=c1c(-c2ccc(Cl)cc2)[n+]([O-])c2ccccc2n1O | 15.9% (inactive)
40 | COc1ccccc1C1/C(=C(/O)c2ccc(OC(C)C)cc2)C(=O)C(=O)N1c1cc(C)on1 (stereo unspecified) | 9.37% (inactive)
41 | Cc1ccc(CNc2oc(COc3ccccc3Cl)nc2C#N)cc1 | 4.37% (inactive)

Row | Structure (SMILES) | inhibition
42 | COc1ccc(/C(O)=C2\C(=O)C(=O)N(CCN(C)C)C2c2cccc(OC)c2OC)cc1Cl (stereo unspecified) | 11.4% (inactive)
43 | CCC(=O)Nc1nc2ccccc2n1CCN(C)C | -1.98% (inactive)
44 | CCCC(C)n1[nH]c(=O)cc1N (stereo unspecified) | 30.7% (inactive)
45 | CCN(CC)CCOC(=O)c1c(C)n(C)c2ccc(OC)cc12 | 4.37% (inactive)
46 | CN(C)CCCn1c(NC(=O)C2CCCCC2)nc2ccccc21 | -3.95% (inactive)
47 | COc1ccccc1NC(=O)CSc1nnc(-c2ccc(NC(C)=O)cc2)n1C | 12.8% (inactive)
48 | O=C(Nc1ccc(N2CCN(C(=O)c3ccccc3)CC2)c(Cl)c1)c1ccc(Br)o1 | -7.28% (inactive)
49 | Cc1nc2c(o1)CCc1ccccc1C2N1CCN(C)CC1 (stereo unspecified) | 17.8% (inactive)
50 | CN(CCNC(=O)c1ccc(/C=N/O)nc1)Cc1ccccc1 | 1.63% (inactive)
51 | O=C1C=C(N2CCN(C3=CC(=O)CCC3)CC2)CCC1 | -0.233% (inactive)
52 | Nc1nc2n(n1)C(c1cccs1)CC(c1ccc(F)cc1)N2 (stereo unspecified) | 5.65% (inactive)
53 | CC(=O)/C=C(\C)NCCNc1c(F)c(F)c(CO)c(F)c1F | 1.9e-07% (inactive)
54 | CC1(C)Cc2nc3sc4c(N(CCO)CCO)ncnc4c3cc2CO1 | -4.59% (inactive)
55 | COC(=O)c1ccc(CN(C(C)=O)c2ccccc2)o1 | 15.4% (inactive)
56 | O=C(c1ccc(=O)oc1)N1CCN(C(c2ccccc2)c2ccccc2)CC1 | -3.95% (inactive)
57 | Cc1ccc(-n2c(SCC(=O)NCc3ccco3)nc3nc4c(cc3c2=O)COC(C)(C)C4)cc1 | 3.97% (inactive)
58 | Cc1cc(=O)[nH]c(COc2ccccc2)n1 | 3.49% (inactive)
59 | N#Cc1nc(COc2ccccc2F)oc1NCCCn1ccnc1 | -0.624% (inactive)
60 | COC(=O)c1ccc(C2/C(=C(\O)c3ccc4c(c3)OCCO4)C(=O)C(=O)N2CCCN(C)C)cc1 (stereo unspecified) | 9.82% (inactive)
61 | COc1ccc(C(=O)c2oc3nc(C)cc(C)c3c2N)cc1 | 19.4% (inactive)
